# Test results reported in the supplement of paper PMC10849652.
# The full data set covers some 7,900 targets. This sample favours those with a hit. About 0.6% of all pairs of compound and target were hits. Unmarked numbers belong to inactive results.
# How the values were obtained:
# Experiment in all cases: log2 fold change, soluble protein after heating vs DMSO (PISA); higher = thermal stabilisation; K562 cells, 10 uM, 30 min; active = over 0.2 and 3.5 SD of the protein, either way, in both replicates (recomputed)
# [1] = compound: C#Cc1cccc(Nc2ncnc3cc(OCCOC)c(OCCOC)cc23)c1 [erlotinib]
# Outline: (§1)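 Values are thermal stability changes relative to control samples and are taken from duplicates. They are stated as log2 fold changes. Before quantification by TMTpro 16plex LC-MS/MS with equalised channel sums, K562 cells at 2×10^6 cells/mL were treated with 10 μM compound for 30 min, heated in aliquots for 3 min across 48°C-58°C, pooled, extracted in PBS with 0.5% NP-40 at 4°C, and centrifuged at 21,000xg for 90 min to give the soluble supernatant.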
# [2] = compound: C/C(=N\NC(=O)C1=CC(=CC=C1)S(=O)(=O)N2CCOCC2)/C3=C(C=CC(=C3)Cl)O
# Outline: as §1
# [3] = compound: C1=CC(=C(C=C1Cl)C2=NC3=NC=CN=C3C(=N2)NC4=CC=NC=C4)F
# Outline: as §1
# [4] = compound: C1=CC(=CC=C1C2=NC3=C(N2)C=C(C=C3)C(=O)N)OC4=CC=C(C=C4)Cl
# Outline: as §1
# [5] = compound: C1=CC2=C(C=CC(=C2)/C=C\3/C(=O)NC(=NCC4=CC=CS4)S3)N=C1
# Outline: as §1
# [6] = compound: C1=CC2=NC=CN=C2C=C1/C=C/3\C(=O)NC(=O)S3
# Outline: as §1
# [7] = compound: C1=CC=C(C=C1)C2=NC(=C(N2)C3=CC=NC=C3)C4=CC(=C(C=C4)Cl)O
# Outline: as §1
# [8] = compound: C1=CC=C2C(=C1)C3=NNC4=CC=CC(=C43)C2=O
# Outline: as §1
# [9] = compound: C1CCN(C1)C(=O)NC2=CC=CC(=C2)NC3=NC=C(C(=N3)NCCC4=CN=CN4)Br
# Outline: as §1
# [10] = compound: C1CN(CCC1(CC2=CC=C(C=C2)Cl)N)C3=NC=NC4=C3C=CN4
# Outline: as §1
# Chain of UniProt Q14457 (Q14457 whole entry, looked up): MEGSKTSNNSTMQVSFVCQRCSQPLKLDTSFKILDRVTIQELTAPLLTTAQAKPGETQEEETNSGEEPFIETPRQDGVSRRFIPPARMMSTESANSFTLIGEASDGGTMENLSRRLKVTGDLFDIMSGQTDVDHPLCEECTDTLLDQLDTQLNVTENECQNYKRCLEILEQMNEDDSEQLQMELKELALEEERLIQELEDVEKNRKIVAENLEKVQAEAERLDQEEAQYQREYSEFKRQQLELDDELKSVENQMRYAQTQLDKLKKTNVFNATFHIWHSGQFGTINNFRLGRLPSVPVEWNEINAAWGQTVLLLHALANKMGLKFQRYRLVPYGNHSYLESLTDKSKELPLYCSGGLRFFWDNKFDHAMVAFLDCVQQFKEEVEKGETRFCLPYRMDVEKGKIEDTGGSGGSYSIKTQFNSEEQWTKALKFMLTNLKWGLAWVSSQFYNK
# Chain of UniProt Q66PJ3 (Q66PJ3 whole entry, looked up): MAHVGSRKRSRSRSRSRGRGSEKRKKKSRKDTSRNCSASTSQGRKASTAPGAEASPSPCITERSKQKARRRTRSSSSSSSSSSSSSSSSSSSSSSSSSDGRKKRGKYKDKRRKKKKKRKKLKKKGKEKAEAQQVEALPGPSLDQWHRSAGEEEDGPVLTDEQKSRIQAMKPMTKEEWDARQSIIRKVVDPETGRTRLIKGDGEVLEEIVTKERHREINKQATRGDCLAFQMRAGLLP
# Chain of UniProt Q7Z569 (Q7Z569 whole entry, looked up): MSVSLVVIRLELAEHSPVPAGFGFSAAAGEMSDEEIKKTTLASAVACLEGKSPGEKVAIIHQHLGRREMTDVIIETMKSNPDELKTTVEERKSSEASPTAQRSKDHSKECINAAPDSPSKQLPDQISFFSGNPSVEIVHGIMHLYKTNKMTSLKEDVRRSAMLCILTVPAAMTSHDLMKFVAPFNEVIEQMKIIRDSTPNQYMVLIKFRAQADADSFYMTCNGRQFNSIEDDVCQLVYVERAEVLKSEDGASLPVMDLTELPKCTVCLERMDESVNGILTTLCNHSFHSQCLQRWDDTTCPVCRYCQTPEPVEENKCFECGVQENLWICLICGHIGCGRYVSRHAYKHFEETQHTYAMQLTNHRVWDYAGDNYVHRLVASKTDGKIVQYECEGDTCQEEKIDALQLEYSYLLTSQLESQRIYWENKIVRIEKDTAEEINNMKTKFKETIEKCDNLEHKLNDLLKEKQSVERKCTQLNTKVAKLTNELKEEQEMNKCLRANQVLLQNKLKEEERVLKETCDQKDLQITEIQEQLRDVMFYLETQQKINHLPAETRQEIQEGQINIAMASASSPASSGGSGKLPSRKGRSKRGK
# Chain of UniProt Q15057 (Q15057 whole entry, looked up): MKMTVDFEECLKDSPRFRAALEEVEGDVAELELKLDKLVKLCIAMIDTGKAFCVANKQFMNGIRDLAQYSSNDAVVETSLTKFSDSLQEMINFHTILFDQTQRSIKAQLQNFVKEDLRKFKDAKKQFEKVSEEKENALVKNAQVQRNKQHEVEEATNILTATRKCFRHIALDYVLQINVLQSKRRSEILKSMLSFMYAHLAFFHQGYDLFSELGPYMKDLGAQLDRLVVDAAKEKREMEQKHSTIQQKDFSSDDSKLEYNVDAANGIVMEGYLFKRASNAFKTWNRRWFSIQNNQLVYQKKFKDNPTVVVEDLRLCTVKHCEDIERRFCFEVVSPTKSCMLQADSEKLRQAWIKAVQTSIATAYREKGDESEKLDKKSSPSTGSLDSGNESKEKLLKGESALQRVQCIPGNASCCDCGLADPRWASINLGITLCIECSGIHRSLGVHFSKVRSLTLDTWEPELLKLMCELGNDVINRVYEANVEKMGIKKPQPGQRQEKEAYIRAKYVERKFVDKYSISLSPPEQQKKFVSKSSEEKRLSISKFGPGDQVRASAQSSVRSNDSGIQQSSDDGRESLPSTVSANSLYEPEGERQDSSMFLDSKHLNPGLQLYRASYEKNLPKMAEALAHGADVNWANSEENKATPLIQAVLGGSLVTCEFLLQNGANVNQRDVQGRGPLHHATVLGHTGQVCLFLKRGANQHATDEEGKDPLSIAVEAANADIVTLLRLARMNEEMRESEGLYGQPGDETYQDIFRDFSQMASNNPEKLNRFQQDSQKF
# Chain of UniProt Q53FZ2 (Q53FZ2 whole entry, looked up): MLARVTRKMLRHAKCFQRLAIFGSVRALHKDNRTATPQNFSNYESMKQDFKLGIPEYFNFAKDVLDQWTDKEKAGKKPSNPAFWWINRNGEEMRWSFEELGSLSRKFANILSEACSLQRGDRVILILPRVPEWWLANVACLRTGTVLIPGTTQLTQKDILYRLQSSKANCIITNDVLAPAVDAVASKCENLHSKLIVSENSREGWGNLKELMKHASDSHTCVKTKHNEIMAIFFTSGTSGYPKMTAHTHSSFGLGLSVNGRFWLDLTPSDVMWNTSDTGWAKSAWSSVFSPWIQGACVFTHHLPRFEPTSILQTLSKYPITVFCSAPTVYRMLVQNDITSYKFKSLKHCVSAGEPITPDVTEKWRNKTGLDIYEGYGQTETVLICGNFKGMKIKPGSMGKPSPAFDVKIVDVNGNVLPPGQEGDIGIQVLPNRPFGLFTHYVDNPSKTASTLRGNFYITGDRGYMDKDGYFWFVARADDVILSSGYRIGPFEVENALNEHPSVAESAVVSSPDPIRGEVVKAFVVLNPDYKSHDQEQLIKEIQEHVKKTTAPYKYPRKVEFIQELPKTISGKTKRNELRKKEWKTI
# Chain of UniProt O00170 (O00170 whole entry, looked up): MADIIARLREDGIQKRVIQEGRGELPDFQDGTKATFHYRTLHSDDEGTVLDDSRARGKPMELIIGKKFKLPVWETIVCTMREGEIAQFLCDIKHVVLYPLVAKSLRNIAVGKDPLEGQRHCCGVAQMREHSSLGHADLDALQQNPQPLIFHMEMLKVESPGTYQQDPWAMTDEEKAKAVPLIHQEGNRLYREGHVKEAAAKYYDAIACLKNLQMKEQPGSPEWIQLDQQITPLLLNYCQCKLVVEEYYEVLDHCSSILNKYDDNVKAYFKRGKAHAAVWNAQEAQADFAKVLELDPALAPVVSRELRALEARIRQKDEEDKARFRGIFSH
# Chain of UniProt Q9UKV5 (Q9UKV5 whole entry, looked up): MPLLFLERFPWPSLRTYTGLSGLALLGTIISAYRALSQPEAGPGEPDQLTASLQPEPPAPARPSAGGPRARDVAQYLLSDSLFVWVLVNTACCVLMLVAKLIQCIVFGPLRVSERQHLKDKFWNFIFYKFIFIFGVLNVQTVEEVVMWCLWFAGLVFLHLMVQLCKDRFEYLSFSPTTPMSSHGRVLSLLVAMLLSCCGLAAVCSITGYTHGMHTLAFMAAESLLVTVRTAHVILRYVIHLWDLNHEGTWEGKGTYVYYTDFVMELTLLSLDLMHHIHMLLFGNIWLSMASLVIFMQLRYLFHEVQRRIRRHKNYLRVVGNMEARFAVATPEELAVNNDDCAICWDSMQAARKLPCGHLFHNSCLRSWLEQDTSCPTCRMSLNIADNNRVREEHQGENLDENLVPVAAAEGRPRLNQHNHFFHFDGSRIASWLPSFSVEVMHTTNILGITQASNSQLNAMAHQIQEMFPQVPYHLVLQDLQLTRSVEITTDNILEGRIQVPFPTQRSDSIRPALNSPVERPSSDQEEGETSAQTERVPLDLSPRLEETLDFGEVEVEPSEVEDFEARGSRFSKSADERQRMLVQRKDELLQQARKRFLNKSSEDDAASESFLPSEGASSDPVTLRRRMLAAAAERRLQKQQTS
# Chain of UniProt Q86WA6 (Q86WA6 whole entry, looked up): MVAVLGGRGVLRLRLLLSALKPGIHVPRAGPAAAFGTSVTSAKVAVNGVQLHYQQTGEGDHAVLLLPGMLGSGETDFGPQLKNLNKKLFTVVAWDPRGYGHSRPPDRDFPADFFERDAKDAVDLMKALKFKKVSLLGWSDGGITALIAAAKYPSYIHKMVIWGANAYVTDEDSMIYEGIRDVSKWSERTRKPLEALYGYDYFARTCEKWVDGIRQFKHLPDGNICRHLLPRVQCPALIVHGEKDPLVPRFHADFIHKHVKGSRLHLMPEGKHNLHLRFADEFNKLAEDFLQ
# Chain of UniProt Q13733 (Q13733 whole entry, looked up): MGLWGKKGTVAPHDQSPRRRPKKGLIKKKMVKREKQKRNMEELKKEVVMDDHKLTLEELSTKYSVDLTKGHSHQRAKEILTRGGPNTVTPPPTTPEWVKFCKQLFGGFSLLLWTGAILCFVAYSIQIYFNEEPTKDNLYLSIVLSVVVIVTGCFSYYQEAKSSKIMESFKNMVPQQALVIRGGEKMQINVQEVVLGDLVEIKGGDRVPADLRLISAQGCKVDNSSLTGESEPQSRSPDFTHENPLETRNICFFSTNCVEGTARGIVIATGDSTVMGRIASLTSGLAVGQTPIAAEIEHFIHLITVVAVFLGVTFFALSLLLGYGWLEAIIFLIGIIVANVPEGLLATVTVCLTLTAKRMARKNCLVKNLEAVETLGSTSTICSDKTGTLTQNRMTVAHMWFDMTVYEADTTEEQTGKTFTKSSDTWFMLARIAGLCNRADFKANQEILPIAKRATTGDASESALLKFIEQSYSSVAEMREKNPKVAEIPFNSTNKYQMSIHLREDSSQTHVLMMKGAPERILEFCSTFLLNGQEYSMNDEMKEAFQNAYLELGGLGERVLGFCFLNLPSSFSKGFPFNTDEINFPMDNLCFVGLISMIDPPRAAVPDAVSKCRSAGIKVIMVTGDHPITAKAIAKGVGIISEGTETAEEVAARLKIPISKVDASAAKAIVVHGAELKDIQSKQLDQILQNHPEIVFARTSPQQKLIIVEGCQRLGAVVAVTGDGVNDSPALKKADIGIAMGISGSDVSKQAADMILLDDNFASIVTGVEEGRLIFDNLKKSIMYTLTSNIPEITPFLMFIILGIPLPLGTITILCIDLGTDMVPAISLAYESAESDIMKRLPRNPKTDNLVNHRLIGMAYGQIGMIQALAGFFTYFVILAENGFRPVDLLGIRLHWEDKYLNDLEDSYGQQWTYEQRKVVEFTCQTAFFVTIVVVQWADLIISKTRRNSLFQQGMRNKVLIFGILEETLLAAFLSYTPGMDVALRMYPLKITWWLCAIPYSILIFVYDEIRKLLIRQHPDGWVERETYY
Target,log2 fold change [1],log2 fold change [2],log2 fold change [3],log2 fold change [4],log2 fold change [5],log2 fold change [6],log2 fold change [7],log2 fold change [8],log2 fold change [9],log2 fold change [10]
ACAP2 (UniProt Q15057),-0.002,0.054,0.062,-0.05,0.056,0.037,-0.032,-0.012,-0.042,-0.013
BPHL (UniProt Q86WA6),-0.016,0.053,0.057,-0.016,0.142,0.058,-0.028,0.02,-0.38 (active),0.182
BCL9L (UniProt Q86UU0),0.01,-0.256,-0.008,0.049,0.036,-0.048,-0.128,0.07,-0.052,0.091
ATP1A4 (UniProt Q13733),-0.076,0.033,0.183,0.046,-0.051,0.063,-0.003,-0.112,-0.009,-0.015
ACSM3 (UniProt Q53FZ2),0.078,0.01,0.076,-0.235,0.088,-0.009,-0.078,-0.072,0.009,0.01
AIP (UniProt O00170),0.035,0.096,0.133,-0.006,0.042,0.048,-0.01,0.011,0.005,-0.026
ARL6IP4 (UniProt Q66PJ3),0.041,0.06,-0.085,-0.01,-0.08,0,-0.12,0.117,0.003,0.039
ATP1A1 (UniProt P05023),0.003,0.02,0.017,-0.012,-0.036,0.012,-0.017,-0.032,-0.015,0.057
AMFR (UniProt Q9UKV5),0.116,0,-0.022,-0.062,-0.046,0.058,0.026,-0.062,0.002,-0.009
BRAP (UniProt Q7Z569),0.114,0.09,0.022,0.012,0.001,0.032,0.172,-0.023,-0.07,-0.059
BECN1 (UniProt Q14457),-0.007,-0.035,0.043,-0.042,-0.001,0.085,-0.043,0.008,0.002,-0.042
